Screening results from PubChem.
The list is not random: actives were taken first. Their share in the collection is about 2.5%.
L3MBTL1 block: L3MBTL1 (human) inhibition. Q9Y468. AlphaScreen L3MBTL1–H3K9me1 peptide binding. Potency, µM (series often up to 57.1 µM), most hits filed as inhibitors. hit rate 0.66% among 230,000; note: nearly all actives have a fitted effect of over 60% in size
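First, the protein-peptide complex forms for 30 min at room temperature (L3MBTL1 50 nM, biotinylated H3K9me1 peptide 75 nM). Next, compounds are pin-transferred and incubated 30 min. Finally, AlphaScreen beads are added and read after 30 min.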
POLI inh: inhibitors of human DNA polymerase iota | Pol iota fluorescent replication assay, 10 min | Potency, µM (doses to about 115 µM), hits mostly inhibitors | hit rate 1% among 390,000
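Pol iota at 10 nM preincubated 15 min with compounds at room temperature; reaction started with fluorescent substrate, 50 nM final. Fluorescence read kinetically at 0 and 10 min; buffer-only wells as negative control.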
POLB inh: blocks human DNA polymerase beta activity. P06746. Pol beta primer extension/strand displacement, fluorescence kinetic. Potency, µM (doses to about 114 µM), most hits filed as inhibitors. hit rate 1.3% among 340,000. AID 485314
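Human Pol beta at 10 nM; strand-displacement substrate 50 nM final. Compound exposure 15 min at room temperature before start, reaction 10 min at room temperature.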
POLK inh: inhibitors of human DNA polymerase kappa; purified Pol kappa, fluorescent DNA synthesis assay, 10 min; Potency, µM (doses to about 107 µM), hits mostly inhibitors; hit rate 0.53% among 400,000; AID 588579
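50 nM final substrate added after 15 min RT preincubation of 10 nM Pol kappa with compound; fluorescence read at 0 and 10 min.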
APE1 inh: APE1 (human) endonuclease inhibition | hit rate 0.35% among 350,000 | Potency, µM (top dose mostly 65.8 µM), actives largely listed as inhibitors | AID 2517 | P27695 | recombinant APE1, TAMRA/BHQ-2 abasic DNA cleavage fluorescence; note: nearly all actives have a fitted effect of over 55% in size
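Endonuclease cleavage of a quenched abasic-site DNA duplex (50 nM) by APE1 (0.75 nM) was tracked by TAMRA dequenching. Compounds were preincubated with enzyme 15 min at room temperature; data normalized to buffer-only and DMSO wells plus NSC13755 control.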
POLH inh: DNA polymerase eta (human) inhibition. Potency, µM (top dose mostly 114 µM), usual class: inhibitors. recombinant Pol eta, fluorescent DNA replication assay. Q9Y253. hit rate 1.2% among 390,000
Target sequence (Q9Y253 whole entry, looked up): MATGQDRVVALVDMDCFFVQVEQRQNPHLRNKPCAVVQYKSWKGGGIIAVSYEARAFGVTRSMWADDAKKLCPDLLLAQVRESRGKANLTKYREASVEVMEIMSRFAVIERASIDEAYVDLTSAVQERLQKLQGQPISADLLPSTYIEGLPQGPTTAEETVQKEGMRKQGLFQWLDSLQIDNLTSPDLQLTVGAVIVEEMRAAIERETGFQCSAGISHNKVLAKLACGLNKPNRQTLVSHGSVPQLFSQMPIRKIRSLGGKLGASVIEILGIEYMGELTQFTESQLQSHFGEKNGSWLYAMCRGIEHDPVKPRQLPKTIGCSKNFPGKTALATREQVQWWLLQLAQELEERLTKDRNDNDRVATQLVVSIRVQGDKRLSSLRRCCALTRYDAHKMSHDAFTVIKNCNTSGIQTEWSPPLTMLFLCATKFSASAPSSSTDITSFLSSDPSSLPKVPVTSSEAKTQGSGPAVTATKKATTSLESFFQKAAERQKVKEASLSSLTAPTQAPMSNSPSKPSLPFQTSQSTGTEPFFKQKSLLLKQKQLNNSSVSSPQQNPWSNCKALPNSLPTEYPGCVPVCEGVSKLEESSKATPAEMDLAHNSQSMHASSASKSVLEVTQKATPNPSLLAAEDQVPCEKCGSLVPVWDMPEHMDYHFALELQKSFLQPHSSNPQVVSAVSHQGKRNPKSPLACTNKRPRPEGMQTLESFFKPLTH
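Fluorescent replication assay: 50 nM final substrate added after a 15 min room-temperature compound preincubation with 10 nM enzyme. Signal taken at 0 min and again at 10 min.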
Numbers stand for hits; 0 = inactive; ? = inconclusive; - = not tested or not shown; [ ] = another dose, or the depositor's remark. Calls come from the whole dose curve; as a rule, active = well fitted curve in the direction sought with a large enough effect; inconclusive = small, poorly fitted or top-dose-only effect, or another doubt; inactive = no such curve, though single readings can be large; an effect the other way counts as inactive or inconclusive.

SMILES	L3MBTL1 block	POLI inh	POLB inh	POLK inh	APE1 inh	POLH inh
CCOc1cccc(-c2c(C(=O)N/N=C/c3cccs3)nnn2-c2nonc2N)c1	-	79.4µM	?	?	0	0
O=C(NCc1ccco1)/C(=C\c1ccco1)NC(=O)c1cccs1	0	0	22µM	0	0	0
Cc1cc(C(=O)CSc2nnnn2C)c(C)n1Cc1ccco1	0	79µM	?	0	?	0
O=C1C=C(c2ccc(C(=O)O)c(Cl)c2)C[C@@H](c2ccc3c(c2)OCO3)C1	0	?	-	?	0	50.1µM
CC[n+]1ccccc1/C=C1\Sc2ccc(C)cc2N1C	-	?	70.8µM	0	0	0
O=C(c1cc2ccccc2[nH]1)c1cc2cc(O)ccc2[nH]1	-	0	-	0	-	-
NS(=O)(=O)c1cccc2c1c([N+](=O)[O-])cc1nc(O)c(O)nc12	0	0	0	0	0	0
CCOC(=O)c1c(C)oc2c(F)c(F)c(F)c(F)c2c1=O	0	?	0	79µM	0	?
CCOc1ccc(N2CC(c3nc4ccccc4n3Cc3cccc(Cl)c3)CC2=O)cc1 (configuration not stated)	-	0	0	0	-	0
O=C(NNc1cc(Br)c(O)c(Br)c1)c1ccccc1	-	22µM	0	?	?	0
C[C@@H]1CC[C@@H]2C(=O)N3[C@@H](CC[C@@H](C)[C@@H]3c3ccc(-c4ccco4)cc3)C(=O)N2[C@H]1c1ccc(-c2ccco2)cc1	-	-	-	-	0[12.4 µM]	-
CN(CC(=O)Nc1cccc(F)c1)C(=O)c1ccc(COc2ccccc2)cc1	0	79µM	-	0	0	0
NCCCC[C@H]1NC(=O)[C@H](CCC(=O)O)NC(=O)c2cc([N+](=O)[O-])cc(I)c2OCC[C@@H](C(N)=O)NC1=O	0	8.9µM	0	3.5µM	?	0
COc1ccc2c(c1)Cc1sc(NC(=O)c3ccc(Cl)cc3)nc1-2	-	22µM	0	?	-	0
CC(=O)Nc1cccc(NC(=O)CSc2ncc(-c3ccccc3)[nH]2)c1	0	?	14µM	0	0	0
COc1cccc(C(=O)N2CCOCC2)c1	?	0	0	0	0	0
COCCCNC(=O)c1nn(-c2ccc(C)cc2)nc1CO	-	0	0	0	-	0
O=C(Cc1cccs1)N1CCN(c2ccc(F)cc2)CC1	0	0	0	0	0	0
COCCCn1c(SCC(=O)OC2CCCCC2)nnc1-c1cccs1	0	100µM	0	0	0	0
COC(=O)C1N2C(=O)N(C)[C@H](C(=O)OC)[C@H]2SC1(C)C (some centres not stated)	-	0	-	0	-	-
CCCCCCCCCC[N+](C)(C)CC/C=C1/c2ccccc2Sc2ccc(Cl)cc21	-	0	40µM	0	0	0
O=C(Nc1ccc2oc(-c3ccccc3F)nc2c1)c1ccc([N+](=O)[O-])o1	-	?	11µM	0	2.7µM	0
Cc1ccc(-c2nc3ncccc3o2)cc1NC(=O)c1cccnc1	0	0	?	0	0	0
COc1cc(/C=C2/C=Cc3ccccc32)ccc1N(C)C	-	70.8µM	-	?	-	-
COC(=O)c1ccc(CC(=O)c2ccc(O)cc2O)o1	0	0	0	0	0	?
SMILES	L3MBTL1 block	POLI inh	POLB inh	POLK inh	APE1 inh	POLH inh
CC(C)(C)NC(=O)CSc1nnc(NC(=O)c2ccccc2Cl)s1	0	0	0	0	0	0
Cc1ccnc(SCC(=O)Nc2oc(-c3ccccc3)c(-c3ccccc3)c2C#N)n1	0	0	0	0	0	0
O=C(CSc1ncc(-c2ccccc2)[nH]1)Nc1ccccc1	-	0	0	0	0	0
CC(=O)[C@@]1(O)CC[C@H]2[C@@H]3C=C(Cl)C4=CC(=O)[C@@H]5C[C@@H]5[C@]4(C)[C@H]3CC[C@@]21C	-	-	-	-	0	-
Cc1[nH]n(-c2ccccc2)c(=O)c1/C=N/Nc1nncc(-c2ccccc2)n1	25µM	0	0	0	0	0
COc1cc2nc(N3CCOCC3)nc(NC3CCN(C)CC3)c2cc1OC	-	0	-	0	-	-
Cc1nn(CC(=O)NCCc2ccco2)c(=O)c2nn(-c3ccccc3)c(C)c12	-	22.4µM	89.1µM	0	0	31.6µM
COc1ccccc1Cn1c(=S)[nH]c2cc(C(=O)N3CCCC(C)C3)ccc2c1=O (configuration not stated)	-	-	-	-	-	0
C=CCNC(=O)c1ccc(C2SCC(=O)N2Cc2ccco2)cc1 (configuration not stated)	-	45µM	?	?	?	?
COc1ccccc1CNC(=O)c1oc2ccc3c(c2c1C)C(=O)CC(C)(C)O3	-	89.1µM	0	0	-	-
O=C(c1cc2ncc(Br)cn2n1)N1CCN(C(=O)c2ccco2)CC1	?	?	?	0	0	13µM
O=C(C1CN(C(=O)c2cc3ccccc3o2)c2ccccc2O1)N1CCCCC1 (configuration not stated)	-	-	-	-	-	0
Cc1cc(OCC(=O)Nc2cc(-c3nc4ncccc4o3)ccc2C)ccc1Cl	-	0	0	0	-	79µM
N#Cc1ccc2c(c1)C[C@]1(c3ccsc3)Oc3c(c(=O)oc4ccccc34)C2O1	-	-	2.8µM	-	0[12.4 µM]	-
O=C(CSc1nc2c([nH]c3ccccc32)c(=O)n1-c1ccccc1)N1CCCC1	-	0	20µM	0	-	0
CC(C)(C)n1ncc2c(=O)n(Cc3ccc(C#N)cc3)cnc21	-	?	-	?	0	-
COCCNc1ncnc2ccc(-c3ccc(C(=O)N(C)C)cc3)cc12	-	-	-	0	0	-
N[C@H](C(=O)O)c1cccc(O)c1	-	-	-	0[19.4 µM]	0	-
COc1cccc(-c2c(C(=O)N/N=C/c3cccs3)nnn2-c2nonc2N)c1	-	?	0	0	0	0
O=C(O)c1ccc(S(=O)(=O)c2ccc([N+](=O)[O-])cc2[N+](=O)[O-])cc1	-	1.1µM	0	0	0	79µM
Oc1cc(CNC2CCCCC2)c(O)cc1CNC1CCCCC1	-	?	-	79µM	-	?
CC(/C=C1\SC(=S)N(NS(=O)(=O)c2ccccc2)C1=O)=C\c1ccccc1	0	?	0	0	0	79µM
CCN(CC)S(=O)(=O)c1ccc(NC(=O)c2nn(C)c3c2CSc2ccccc2-3)cc1	-	0	0	0	-	0
CCn1cc2nc(SCC(=O)Nc3ccc(C)cc3)n(Cc3ccc(C)cc3)c(=O)c2n1	-	0	?	0	-	?
COc1ccc([C@]23Cc4cc(C#N)ccc4C(O2)c2c(cc(-c4ccccc4)oc2=O)O3)cc1	-	-	?	-	0[12.4 µM]	-
COc1cc(/C=N/Nc2ccc(Cl)c(C(=O)O)c2)ccc1OC(=O)c1cccs1	0	0	?	0	0	79.4µM
CN1CCN(c2ccc(CNS(=O)(=O)c3ccc(F)cc3Cl)cc2)CC1	-	0	0	0	0	0
COc1cccc(C(=O)Nc2cccc(C(=O)N3CCOCC3)c2)c1	0	89.1µM	0	0	0	0
Cc1coc2c(C)c3oc(=O)c(CCC(=O)N(C)CC(=O)O)c(C)c3cc12	-	0	79µM	0	0	20µM
COc1cccc2sc(Nc3nc(-c4ccncc4)cs3)nc12	-	0	?	0	?	0
